Data published in PubChem BioAssay AID624330 (Southern Research Specialized Biocontainment Screening …, 2012).
The campaign covered roughly 340,000 compounds. About 2,100 (0.62%) were called active.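 How the source made its calls: active means first-screen hits whose inhibition reached a set limit at any dose in the follow-up dose series; inconclusive means inhibition above the set first-screen limit but never retested; inactive means the rest.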 These entries were drawn from the full list. Entries with a potency or affinity are not part of this list.

Target: Rac GTPase-activating protein 1 (Homo sapiens) (UniProt Q9H0H5)
Assay: blockers of MgcRacGAP-driven Rac1 GTP hydrolysis – biochemical, ADP Hunter fluorescence, primary and confirmatory, confirmation (AID 624330);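 further: fluorescence reports GDP produced by GAP-driven GTP hydrolysis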
Settings: MgcRacGAP-stimulated Rac1 GTP hydrolysis, at 30 µM, hits give high values, GST-tagged Rac1 F28L mutant substrate

Chain of Rac GTPase-activating protein 1 (Homo sapiens) (Q9H0H5 whole entry, looked up): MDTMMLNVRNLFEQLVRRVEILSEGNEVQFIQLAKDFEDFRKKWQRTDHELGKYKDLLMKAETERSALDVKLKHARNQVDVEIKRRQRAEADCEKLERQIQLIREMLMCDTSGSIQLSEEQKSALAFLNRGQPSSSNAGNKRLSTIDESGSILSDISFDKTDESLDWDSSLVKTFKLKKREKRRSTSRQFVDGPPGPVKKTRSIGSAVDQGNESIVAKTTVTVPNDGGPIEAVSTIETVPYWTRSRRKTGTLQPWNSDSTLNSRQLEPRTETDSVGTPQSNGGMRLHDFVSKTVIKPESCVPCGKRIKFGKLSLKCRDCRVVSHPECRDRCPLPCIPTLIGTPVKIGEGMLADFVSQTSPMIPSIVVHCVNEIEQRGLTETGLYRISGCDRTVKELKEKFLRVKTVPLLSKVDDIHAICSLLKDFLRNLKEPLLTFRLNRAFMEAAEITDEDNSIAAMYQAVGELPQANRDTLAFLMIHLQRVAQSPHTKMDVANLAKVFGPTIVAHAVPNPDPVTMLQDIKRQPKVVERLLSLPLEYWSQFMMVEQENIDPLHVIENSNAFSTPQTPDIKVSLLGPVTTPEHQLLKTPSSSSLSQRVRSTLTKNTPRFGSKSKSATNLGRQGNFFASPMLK

inhibition, inactive:
Cc1ccc2c(c1)N(C(=O)CCC(=O)N1CCC(C(N)=O)CC1)CCO2 -0.21%
O=C(CN1C(=O)NC2(CCCCC2)C1=O)Nc1ccc(N2CCCCC2)cc1 -8.69%
Cc1cc(Cl)ccc1NC(=O)CN1C(=O)NC2(CCCC2)C1=O 7.39%
Cc1cc(N2CCCC2)ccc1NC(=O)CN1C(=O)NC(C)(c2ccccc2)C1=O (stereo not given) 22.9%
CCC1(c2ccccc2)NC(=O)N(CC(=O)Nc2ccccc2N2CCCC2)C1=O (stereo not given) 2.64%
Cc1ccc(C)c(NS(=O)(=O)c2cc3c4c(c2)CC(=O)N4CCC3)c1 12.2%
COc1cc([C@@H]2OC[C@@H]3[C@H]2CO[C@@H]3c2ccc3c(c2)OCO3)ccc1O 15.6%
COc1cc(C2N(C)C(=O)c3ccccc3N2C)ccc1O (stereo not given) 9.29%
O=C1c2ccccc2C(=O)C1c1ccc(Br)cc1 9.65%
COc1ccc(C2C(=O)c3ccccc3C2=O)cc1OC 8.73%
Cc1ccc(C2C(=O)c3ccccc3C2=O)cc1 5.72%
COc1cc(C2OCC3C(c4cc(OC)c(OC)c(OC)c4)OCC23)cc(OC)c1OC (stereo not given) 3.17%
O=C(NNc1nc2c(F)cccc2s1)c1ccccc1 3.05%
CC(=O)NC(CC(=O)NCCc1ccccc1)c1ccccc1 (stereo not given) 5.84%
COc1cc(/C=C/C(=O)O)cc(S(=O)(=O)N(CC(C)C)CC(C)C)c1OC 3.78%
Cc1cc(OC(C)C(=O)NCCCN2CCOCC2)c2c(C)cc(=O)oc2c1 (stereo not given) 5.41%
CCN1C[C@@H]2[C@@H]3C(=O)N(C)C(=O)[C@@H]3[C@](Cc3ccccc3)(C(=O)OC)N2C1=NCc1ccccc1 8.57%
COc1cccc(NC(=O)COc2ncnc3sc(C)c(C)c23)c1 5.65%
CCOc1ccccc1/C=C(/NC(=O)c1ccccc1)C(=O)N(CC)CC 5.35%
CC[C@]12C(=O)N(C)C[C@H]([C@@H]3C(=O)N(C)C(=O)[C@@H]31)N2C(=O)c1ccc(F)cc1 7.98%
CNS(=O)(=O)c1cccc(C(=O)OCC(=O)C23CC4CC(CC(C4)C2)C3)c1 2.1%
COCc1cc(C)nc(OCC(=O)N/N=C/c2ccc(C)cc2)c1C#N 6.19%
O=C(COc1cccc2cccnc12)N/N=C/c1ccccc1O 9.73%
O=C(COc1ccccc1[N+](=O)[O-])N/N=C/c1ccc(O)c([N+](=O)[O-])c1 5%
O=C(COc1ccccc1[N+](=O)[O-])N/N=C/c1ccncc1 3.99%
COCc1cc(C)nc(OCC(=O)N/N=C/c2ccccc2)c1C#N 5.88%
COc1ccc(/C=N/NC(=O)COc2cccc3cccnc23)cc1OC 12%
CC(C(=O)NCC1CCCCC1)N(C)Cc1ccc(Cl)cc1 (stereo not given) 9.97%
NC(=O)c1ccc(NC(=O)CCc2nc3ccccc3s2)cc1 9.08%
Fc1ccccc1CN1CCN(c2ncccn2)CC1 18.2%
COc1cccc(OC)c1C(=O)N1CCN(Cc2ccncc2)CC1 17.3%
COc1ccc(CN2CCN(C(=O)c3cccnc3)CC2)cc1Br 26.4%
COc1ccccc1C(=O)N1CCN(CCc2ccccc2)CC1 5.14%
COc1ccccc1C(=O)N1CCN=C1SCc1cccnc1 9.35%
CCOc1ccccc1/C=C/c1nc2ccccc2[nH]c1=O -3.6%
CSCCC(=O)N(C)CC1CCN(CCc2cccc(C(F)(F)F)c2)CC1 -11.6%
COc1cc(OC)nc(NC(=O)NS(=O)(=O)c2ccc(OC(F)(F)F)cc2)n1 7.78%
COc1ccc2nc(SCC(=O)NC3CCCCC3C)[nH]c2c1 (stereo not given) 6.19%
COc1ccc(C(O)(C(C)C)C(CN2CCOCC2)c2ccc(Cl)cc2)cc1 (stereo not given) 3.23%
Oc1ccccc1/C=N/NC1=NCCCCC1 -4.7%
Oc1ccc(/C=N/NC2=NCCCCC2)cc1 14.8%
COc1ccc(/C=N/Nc2cc(C)nc(NS(=O)(=O)c3ccc(C)cc3)n2)cc1 8.72%
COc1ccc(-c2cnnc(N/N=C/c3ccc(O)c(OC)c3)n2)cc1 28.9%
COc1ccc(-c2cnnc(N/N=C/c3ccc(O)cc3)n2)cc1 15.5%
COc1cc(/C=N/Nc2nc(C)cc(C)n2)ccc1OC(=O)c1ccco1 12.7%
COc1cc(/C=N/Nc2nc(C)cc(C)n2)cc(OC)c1OC 18.6%
COc1cc(/C=N/Nc2cc(C)nc(NS(=O)(=O)c3ccc(C)cc3)n2)ccc1O 23.4%
CC(=O)NCc1nc2ccccc2n1Cc1ccccc1F 2.14%
Cc1cccc(C(=O)OCC(=O)NC2CCCCCCC2)c1 -0.77%
Cc1cc(C)c(C#N)c(SCc2nc3ccccc3[nH]2)n1 11.2%
CCN(C(=O)c1ccccc1)c1ccc([N+](=O)[O-])cc1 6.29%
C=CCn1c(N)cc(=O)nc1SCC(=O)Nc1ccc2ccccc2c1 6.15%
NC1=NC(c2ccccc2)CC(=O)N1 (stereo not given) 0.78%
COc1ccc(OC)c(CN2CCN(CC(=O)Nc3ccccc3C(=O)NC3CC3)CC2)c1 3.43%
Cc1ccc(-n2c(CNc3cccc(Cl)c3)n[nH]c2=S)cc1 -10.3%
CCN(CC)S(=O)(=O)c1cccc(C(=O)NCC2CCCO2)c1 (stereo not given) -3.29%
S=C(c1ccc(-c2ccccc2Cl)o1)N1CCOCC1 10.6%
Cc1cc(C)nc(N/N=C/c2ccc(Cl)cc2)n1 7.83%
COc1ccccc1/C=N/NC1=NCCCCC1 4.83%
COc1ccc(/C=N/NC2=NCCCCC2)cc1 -0.36%
COc1cc(/C=N/Nc2nnc3c(n2)[nH]c2ccccc23)ccc1O 9.92%
Cc1ccc(/C=N/Nc2nc(C)cc(C)n2)cc1 6.97%
COc1cc(/C=N\Nc2nc(-c3ccc(C)cc3)c(NC(C)=O)s2)ccc1O 17.7%
CCNc1nc(NCC)nc(N/N=C/c2ccc(Br)cc2)n1 4.59%
CCNc1nc(NCC)nc(N/N=C/c2ccccc2)n1 5.89%
